Assay outcomes deposited in PubChem BioAssay by National Center for Advancing Translational Sciences (NCATS).
Shown are actives, neighbours in structure and some others; about 2.3% of the full set was active somewhere.
POLH inh: blocks human DNA polymerase eta activity. Potency, µM (top dose mostly 114 µM), hits mostly inhibitors. recombinant Pol eta, fluorescent DNA replication assay. 1.2% of 390,000 active
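Fluorescent replication assay: 50 nM final substrate added after a 15 min room-temperature compound preincubation with 10 nM enzyme. Signal taken at 0 min and again at 10 min.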
Pol beta inh: DNA polymerase beta (human) inhibition | P06746 | Pol beta primer extension/strand displacement, fluorescence kinetic | Potency, µM (series often up to 114 µM), usual class: inhibitors | 1.3% of 340,000 active
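Preincubation: enzyme (10 nM) with compound, 15 min, RT. Reaction: substrate added to 50 nM final. Reads: 0 and 10 min. Analysis: normalized, Hill fit.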
POLI inh: inhibitors of human DNA polymerase iota. Pol iota fluorescent replication assay, 10 min. Potency, µM (top dose mostly 115 µM), most hits filed as inhibitors. 1% of 390,000 active. AID 588590
Target sequence (Q9UNA4 whole entry, looked up): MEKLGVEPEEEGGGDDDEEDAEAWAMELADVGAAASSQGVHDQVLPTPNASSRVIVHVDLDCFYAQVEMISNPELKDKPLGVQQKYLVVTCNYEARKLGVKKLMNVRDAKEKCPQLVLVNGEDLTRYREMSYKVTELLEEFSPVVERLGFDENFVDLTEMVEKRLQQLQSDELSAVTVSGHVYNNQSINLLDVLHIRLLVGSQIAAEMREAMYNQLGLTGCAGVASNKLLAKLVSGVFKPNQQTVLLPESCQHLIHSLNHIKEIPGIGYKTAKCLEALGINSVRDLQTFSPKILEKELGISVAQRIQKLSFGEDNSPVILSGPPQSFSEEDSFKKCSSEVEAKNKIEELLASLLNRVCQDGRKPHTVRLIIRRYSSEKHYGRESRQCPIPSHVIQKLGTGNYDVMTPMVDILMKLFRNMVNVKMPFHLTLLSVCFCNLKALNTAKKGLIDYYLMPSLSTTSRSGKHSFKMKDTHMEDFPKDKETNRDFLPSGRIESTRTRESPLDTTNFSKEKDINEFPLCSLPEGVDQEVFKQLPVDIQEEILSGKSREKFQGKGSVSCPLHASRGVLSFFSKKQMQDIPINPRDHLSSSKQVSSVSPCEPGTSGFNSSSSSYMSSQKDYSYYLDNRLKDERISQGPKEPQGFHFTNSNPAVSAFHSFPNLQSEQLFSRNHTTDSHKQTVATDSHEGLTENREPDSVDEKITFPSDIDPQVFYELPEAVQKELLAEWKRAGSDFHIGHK
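Pol iota at 10 nM preincubated 15 min with compounds at room temperature; reaction started with fluorescent substrate, 50 nM final. Fluorescence read kinetically at 0 and 10 min; buffer-only wells as negative control.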
Pol kappa inh: blocks human DNA polymerase kappa activity; purified Pol kappa, fluorescent DNA synthesis assay, 10 min; Potency, µM (highest dose often 107 µM), hits mostly inhibitors; AID 588579; 0.53% of 400,000 active
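First, compounds were pin-transferred onto 10 nM Pol kappa. After 15 min at room temperature, substrate was added to 50 nM final. Fluorescence was then measured kinetically at 0 and 10 min.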
WRN inhibitor: WRN helicase (human) inhibition; Potency, µM (highest dose often 114 µM), most hits filed as inhibitors; 0.46% of 360,000 active; WRN helicase unwinding, fluorescent forked duplex, kinetic; AID 651768; further: nearly all actives have a fitted effect of over 55% in size
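WRN at 20 nM final was preincubated with compound for 15 min at room temperature; reaction started with 100 nM forked duplex oligonucleotide carrying fluorophore and quencher plus 2 mM ATP (final). Unwinding followed kinetically by red fluorescence (ex 525/em 598 nm).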
Hits are given with their value; . = inactive; ? = inconclusive; / = no result given; ! = a repeat was not active; [ ] = dose if it differs, or a comment. The call rests on the fitted dose curve; in most records, active means well fitted curve in the direction sought with a large enough effect; inconclusive means small, poorly fitted or top-dose-only effect, or another doubt; inactive means no such curve, though single readings can be large; an effect the other way counts as inactive or inconclusive.

SMILES	POLH inh	Pol beta inh	POLI inh	Pol kappa inh	WRN inhibitor
CCOc1cccc(-c2nn3c(-c4ccco4)nnc3s2)c1	20µM	.	.	.	.
C=CC[n+]1cccc2cc(Br)ccc21	/	/	.	.	/
CO/N=C(/C(=O)NC1C(=O)N2C(C(=O)O)=C(COC(N)=O)CSC12)c1ccco1 (stereo unspecified)	/	/	/	35µM	/
COC1=C/C(=C/c2c(N)n3c(nc2=O)sc2cc(S(C)(=O)=O)ccc23)C=CC1=O	28µM	.	?	.	.[11.6 µM]
COc1cc(C(c2c(C)[nH][nH]c2=O)c2c(C)[nH][nH]c2=O)ccc1OC(C)C	.	.	.	.	.
N#Cc1ccc(CC(=O)c2ccccc2)[nH]c1=O	.	/	.	.	56µM
Cc1ccc(NC2=C(Cl)C(=O)c3ccccc3C2=O)cc1	?	.	.	.	.
O=C1NC(=S)N/C1=C/c1cccn1-c1ccc([N+](=O)[O-])cc1	?	7.9µM	56µM	?	.
Cc1cccc(OCCCSc2nc(-c3ccc(C(C)(C)C)cc3)nc3cc(=O)[nH]n23)c1C	/	.	?	.	/
COc1cc(NC(=O)c2ccc(NC(=O)N3CCSc4ncccc43)cc2)cc(OC)c1	.	.	.	.	/
Cc1ccc(NC(=O)CCC(=O)N2CCSc3ccccc32)cc1	.	.	.	.	/
Cc1c2ccccc2nc2c(F)c(NC(C)C)c(F)c(F)c12	.	.	17.8µM	?	.
O=S(=O)(Nc1ccc(Cl)cc1NS(=O)(=O)c1ccccc1)c1ccccc1	.	/	?	.	.
Cc1ccc(Cl)cc1NC1=C/C(=N\S(=O)(=O)c2cccs2)c2ccccc2C1=O	?	.	4µM	.	.
CCCCN(C(=O)CN1CC(C)OC(C)C1)c1c(N)n(CC(C)C)c(=O)[nH]c1=O (stereo unspecified)	.	.	.	.	.
Nc1ncnc2c1ncn2[C@@H]1O[C@H](CO)[C@H](O)[C@H]1O	.	.	.	/	/
Oc1ccc(/C=N/N2CCCCC2)c(O)c1O	.	35µM	?	?	?
CCc1ccc(NC(=O)c2cccc(N3CCCS3(=O)=O)c2)cc1	.	.	.	.	/
O=C(CCCN1C(=O)/C(=C/c2ccc3c(c2)OCO3)SC1=S)Nc1ccc(C(=O)O)cc1	89µM	.	.	.	.
Cc1cc(C=Nc2ccc(/C=C/c3ccnc4ccccc34)cc2)ccc1N(C)C	/	/	.	.	/
Oc1ccc(/C=N/N(c2ccccc2)c2ccccc2)c(O)c1O	/	5µM	/	/	/
CCOc1ccc(/C=C2/SC(=O)NC2=S)cc1	.	?	89µM	?	?
Cc1oc(-c2cccc(Cl)c2)nc1CN1CCC(C(=O)NC(C)C)CC1	.	.	89µM	.	/
O=C(CCn1c(=O)c2ccccc2n(Cc2cc(=O)n3ccccc3n2)c1=O)NCc1ccco1	.	.	.	.	.
CC1CCCN(S(=O)(=O)c2ccc(NC(=O)Cn3nnc(-c4ccccc4F)n3)cc2)C1 (stereo unspecified)	.	.	.	.	.
SMILES	POLH inh	Pol beta inh	POLI inh	Pol kappa inh	WRN inhibitor
O=[N+]([O-])c1cccc(S(=O)(=O)N2CCN(c3nc(-c4ccccc4)nc4ccccc34)CC2)c1	/	/	.	.	/
CSc1ncc(C(=O)Nc2ccc(C)c(Cl)c2)c(-c2ccccc2)n1	.	?	.	.	/
CCN(CC)C(=O)C1=C(C)NC(=O)NC1c1c(F)cccc1Cl (stereo unspecified)	.	89µM	.	.	.
Cc1ccc(-n2c(SCC(=O)NCc3ccco3)nc3sc(C)c(C)c3c2=O)cc1	.	.	.	.	.
CCOc1ccccc1NC(=O)CN(C)S(=O)(=O)c1ccc2[nH]c(=O)oc2c1	.	.	.	.	.
CCOc1ccc(C(=O)Nc2c(C)nc(Nc3ccccc3)nc2Nc2ccccc2)cc1OCC	.	.	71µM	.	/
COc1cc(C(CCN2CCCCC2)c2c(OC)cc(OC)c3c(-c4ccccc4)cc(=O)oc23)cc(OC)c1OC (stereo unspecified)	.	?	.	.	.
Cc1ccc(NC(=O)C2CCN(S(=O)(=O)c3ccc4c(c3)NC(=O)C(C)S4)CC2)cc1C (stereo unspecified)	.	.	.	.	.
COc1ccccc1N1CCN(c2nc(-c3ccc(C)cc3)nc3ccccc23)CC1	.	.	.	.	/
Cc1ccc(C(=O)OCc2cc(=O)n3nc(-c4cccs4)sc3n2)cc1	89µM	18µM	?	?	/
Clc1cccc(CNc2ncnc3nc[nH]c23)c1	/	/	?	.	/
COc1ccc(-n2ncc3c(NCCCOC(C)C)ncnc32)cc1	.	.	.	.	/
Cc1c(CCC(=O)O)c(=O)oc2cc3occ(-c4ccc(Cl)cc4)c3cc12	22µM	?	?	.	.[11.6 µM]
Cc1ccc(S(=O)(=O)N(C)C)cc1NC(=O)c1cc(-c2ccco2)nc2ccccc12	?	.	20µM	?	?
Cc1cc(C)cc(OCC(=O)N/N=C/c2ccco2)c1	.	.	.	.	.
COc1ccc(OC)c(/C=C2\SC(=S)N(C(C(=O)O)c3ccccc3)C2=O)c1 (stereo unspecified)	?	.	.	.	.
Cc1ccc(S(=O)(=O)CC(=O)N(CCCN2CCOCC2)c2nc3c(F)cccc3s2)cc1	.	/	.	.	.
O=P1(O)OP(=O)(O)OP(=O)(O)O1.[Al]	/	/	/	.	/
CCN(Cc1ccccc1)C(=O)c1cc(-c2ccccc2)n[nH]1	.	.	.	.	/
CCOc1ccccc1N1C(=O)c2ccccc2N/C1=C\N1CCN(C(=O)c2ccco2)CC1	/	/	.	.	/
CCc1nc2cccnc2n1-c1ccc(CC(=O)O)cc1	50µM	.	.	.	.[11.6 µM]
Cc1cccc(C(=O)NNC(=O)c2cc3cc4ccccc4nc3s2)c1	?	.	.	.	.
CCc1nnc(N/N=C/c2cccs2)n1N	.	.	22µM	.	.[11.6 µM]
CO/N=C(/C(=O)N[C@@H]1C(=O)N2C(C(=O)O)=C(CSC(=O)c3ccco3)CSC12)c1csc(N)n1 (stereo partly specified)	/	/	/	.[19.4 µM]	/
COc1cc(C(=O)N2CC(=O)Nc3ccc(C)cc3C2c2ccc(F)cc2)cc(OC)c1OC (stereo unspecified)	.	.	.	.	/
O=C1C(Cl)=C(N2CCCCC2)C(=O)C(Cl)=C1c1cnc(N2CCCCC2)s1	?	5.6µM	?	.	?
CC(C)CC(C(=O)Nc1oc(-c2ccco2)c(-c2ccco2)c1C#N)N1C(=O)c2ccccc2C1=O (stereo unspecified)	20µM	32µM	?	?	?
Cc1ccccc1C(=O)O/N=C(\N)c1ccc([N+](=O)[O-])cc1	.	.	.	.	.
Cc1nn2c(=O)cc(COc3ccc(/C=C(\C#N)C(=O)Nc4ccccc4)cc3Cl)nc2s1	.	?	?	.	/
